According to PubChem BioAssay (EPA / NIEHS):
Records with an inconclusive call do not appear. Activity calls are given as the source filed them. The calls were made as follows: active = hit-call score of the fitted dose curve at least 0.9, where 1 is the maximum; inconclusive = response in the unintended direction; inactive = score below 0.9.

Biological target: human RAR-related Orphan Receptor gamma (RORg), RORC (gene 6097) (UniProt P51449)
Assay: ATG_RORg_TRANS: Attagene TRANS-FACTORIAL HepG2 Assay for human RAR-related Orphan Receptor gamma (RORg) (AID 2283011)
Description: ATG_TRANS is a cell-based, multiplexed-readout assay that uses HepG2, a human liver cell line, with measurements taken at 24 hours after chemical dosing in a 24-well plate.ATG_RORg_TRANS is one of 30 assay component(s) measured or calculated from the ATG_TRANS assay. It is designed to make measurements of mRNA induction, a form of inducible reporter, as detected with fluorescence intensity signals by Reverse transcription polymerase chain reaction (RT-PCR) and Capillary electrophoresis technology.Data from the assay component ATG_RORg_TRANS was analyzed into 1 assay endpoint. This assay endpoint, ATG_RORg_TRANS, was analyzed in the positive analysis fitting direction relative to DMSO as the negative control and baseline of activity. Using a type of inducible reporter, measures of mRNA for gain-of-signal activity can be used to understand the reporter gene at the transcription factor-level as they relate to the gene RORC. Furthermore, this assay endpoint can be referred to as a primary readout, because this assay has produced multiple assay endpoints where this one serves a reporter gene function. To generalize the intended target to other relatable targets, this assay endpoint is annotated to the nuclear receptor intended target family, where the subfamily is orphan.
Human liver HepG2 cells are transiently transfected with multiple reporter transcription units (MRTUs) in 6-well plates using FuGene 6 reagent (Roche; 3 ml FuGene/1 mg DNA). The MRTU constructs are regulated by a cis-regulating element (promoter). […] A major difference between the CIS and TRANS system is that in CIS activities of endogenous TFs are measured, whereas the TRANS assay evaluates changes in activities of exogenous, chimeric NR-Gal4 proteins. […] At the end of 24 hour incubation, total RNA was isolated using TriZol reagent (Invitrogen). The isolated RNA is then reverse-transcribed using oligo(dT) primer and Mo-MLV reverse transcriptase (Invitrogen) with DNAse I (Ambion) treatment for 30 min. The one-tenth of the produced cDNA was amplified by PCR using Taq DNA polymerase (Invitrogen) and two reporter sequence-specific primers. The PCR products were fluorescently labeled by primer extension with 6-arboxyfluorescein (6-FAM) 5'-labeled reporter sequence-specific primer (2 min at 95 C, 20 s at 68 C and 10 min at 72 C) and these products were digested with 5U of HpaI (New England Biolabs) for 2h at 37 C. The fragments were purified using Qiaquick PCR columns (Qiagen), analyzed on an ABI 3130xL genetic analyzer (Applied Biosystems) with peak positions identified by using a set of X-rhodamine (ROX)-labeled MapMarker1000 molecular weight standards (BioVentures). The raw capillary electrophoresis data was processed using Attagraph software (Attagene).

Sequence of human RAR-related Orphan Receptor gamma (RORg), RORC (gene 6097) (P51449 whole entry, looked up): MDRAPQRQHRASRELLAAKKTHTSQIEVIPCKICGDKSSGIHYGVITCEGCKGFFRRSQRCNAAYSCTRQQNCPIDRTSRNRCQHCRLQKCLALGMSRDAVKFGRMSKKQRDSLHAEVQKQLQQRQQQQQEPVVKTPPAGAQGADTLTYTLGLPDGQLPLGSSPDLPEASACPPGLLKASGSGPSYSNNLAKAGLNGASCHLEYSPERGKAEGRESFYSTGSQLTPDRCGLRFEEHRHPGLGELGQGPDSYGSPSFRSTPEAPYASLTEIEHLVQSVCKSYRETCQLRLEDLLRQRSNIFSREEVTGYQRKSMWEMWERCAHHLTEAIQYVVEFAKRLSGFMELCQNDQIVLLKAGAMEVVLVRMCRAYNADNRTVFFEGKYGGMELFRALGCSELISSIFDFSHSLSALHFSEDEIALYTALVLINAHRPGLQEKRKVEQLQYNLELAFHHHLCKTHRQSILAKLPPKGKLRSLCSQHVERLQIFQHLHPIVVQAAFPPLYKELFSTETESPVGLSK

**Q.** With Clc1ccc(Cl)cc1 as the compound, how does the outcome read?
**A.** inactive

**Q.** Which outcome does the source give for CCC(C)(c1ccc(O)cc1)c1ccc(O)cc1 here?
**A.** inactive

**Q.** How did the outcome turn out when Cc1cc(O)ccc1Cl was run?
**A.** inactive

**Q.** For Cc1cc2c3c(c1)C(c1ccccc1)=N[C@@H](NC(=O)c1ccncc1)C(=O)N3CC2, which outcome is on record?
**A.** inactive

**Q.** Which outcome does the source give for OCC(O)CO here?
**A.** inactive

**Q.** Which outcome does the source give for Sc1ccccc1 here?
**A.** inactive

**Q.** With CC(C)(O)C(=O)Nc1ccc([N+](=O)[O-])c(C(F)(F)F)c1 as the compound, how does the outcome read?
**A.** inactive

**Q.** With CC(C)C(=O)OCC(C)(C)C(OC(=O)C(C)C)C(C)C (stereo not given) as the compound, how does the outcome read?
**A.** inactive

**Q.** With O=S(=O)(O)C(F)(F)C(F)(F)C(F)(F)C(F)(F)C(F)(F)C(F)(F)F as the compound, how does the outcome read?
**A.** inactive

**Q.** With C[C@]12CCC(=O)C=C1CC[C@@H]1[C@@H]2CC[C@@]2(C)[C@H]1CC[C@]2(C)O as the compound, how does the outcome read?
**A.** inactive

**Q.** For C[C@]12CCC(=O)C=C1CC[C@@H]1[C@@H]2CC[C@]2(C)C(=O)CC[C@@H]12, which outcome is on record?
**A.** inactive

**Q.** How did the outcome turn out when O=C(O)C(F)(F)C(F)(F)C(F)(F)C(F)(F)C(F)(F)C(F)(F)C(F)(F)C(F)(F)C(F)(F)F was run?
**A.** inactive

**Q.** Which outcome does the source give for O=NN(c1ccccc1)c1ccccc1 here?
**A.** inactive

**Q.** Which outcome does the source give for CN(C)CCO here?
**A.** inactive

**Q.** O=C(NC(=O)c1cc(F)c(F)cc1Cl)Nc1cc(F)ccc1N1CCC(C(=O)O)CC1 was tested. Which outcome did it give?
**A.** inactive

**Q.** How did the outcome turn out when NS(=O)(=O)C(F)(F)C(F)(F)C(F)(F)C(F)(F)C(F)(F)C(F)(F)C(F)(F)C(F)(F)F was run?
**A.** inactive

**Q.** CCC(=O)O[C@H]1CC[C@H]2[C@@H]3CCC4=CC(=O)CC[C@]4(C)[C@H]3CC[C@]12C was tested. Which outcome did it give?
**A.** inactive

**Q.** For O=S(=O)(O)C(F)(F)C(F)(F)C(F)(F)C(F)(F)F, which outcome is on record?
**A.** inactive

**Q.** How did the outcome turn out when CCCCCCCCCC[N+](C)(C)CCCCCCCCCC was run?
**A.** inactive

**Q.** How did the outcome turn out when O=C(O)C(F)(F)C(F)(F)C(F)(F)C(F)(F)C(F)(F)C(F)(F)C(F)(F)C(F)(F)F was run?
**A.** inactive

**Q.** CCCN(CCC)N=O was tested. Which outcome did it give?
**A.** inactive

**Q.** Which outcome does the source give for CCC(C)(CC)c1cc(NC(=O)c2c(OC)cccc2OC)on1 here?
**A.** inactive

**Q.** How did the outcome turn out when C1CC2OC2CC1C1CO1 (stereo not given) was run?
**A.** inactive

**Q.** For Cc1cc(-c2ccc(N)c(C)c2)ccc1N, which outcome is on record?
**A.** inactive

**Q.** For N#Cc1ccc(N(CC(N)=O)CC(F)(F)F)cc1C(F)(F)F, which outcome is on record?
**A.** inactive
